Screening results: PubChem BioAssay, National Center for Advancing Translational Sciences (NCATS)
Mito fusion yeast – inhibitors of mitochondrial division or activators of mitochondrial fusion. S. cerevisiae fusion-defective mutant growth rescue, CellTiterGlo 48 h. Potency, µM (series often up to 46.1 µM), for inactives: top-dose growth rescue (activation), usual class: activators. hit rate 0.23% among 320,000. AID 485298; further: % of control where 0% means no effect; nearly all actives have a fitted effect of over 45% in size
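Growth-rescue viability read-out: after 48 h at the non-permissive 37C in glycerol/ethanol YPEG, yeast mitochondrial fusion mutants are measured by CellTiterGlo luminescence; compounds (23 nl pinned per well) restoring growth score as division inhibitors or fusion activators.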
TDP43 rescue – inhibitors of TDP-43 toxicity in yeast. AID 652104. Potency, µM (highest dose often 46.1 µM), for inactives: at the highest dose growth rescue (activation), usual class: activators. hit rate 1.8% among 410,000. TDP-43 expressing yeast growth rescue, BacTiter-Glo, 24 h; further: % of control where 0% means no effect; nearly all actives have a fitted effect of over 50% in size
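Cell-based yeast growth screen: TDP-43 expression induced in galactose, inoculum OD600=0.02 after raffinose pregrowth to mid-log. Read-out BacTiter-Glo luminescence at 24 hr, 30 deg C; inhibition of toxicity seen as signal increase.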
aSyn rescue – inhibitors of alpha-synuclein toxicity in yeast | Yeast expressing alpha-synuclein, growth rescue, BacTiter-Glo, 24 h | Potency, µM (top dose mostly 46.1 µM), without a hit: at the top dose growth rescue (activation), usual class: activators | hit rate 0.14% among 370,000; further: % of control where 0% means no effect; nearly all actives have a fitted effect of over 65% in size
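Readout is rescue of growth in alpha-synuclein-expressing yeast, so inhibitors of toxicity appear as activators. Growth after 24 hr at 30 deg C in galactose medium is quantified by luminescence.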
FUS yeast rescue – suppressors of FUS proteinopathy in yeast | hit rate 0.24% among 390,000 | Potency, µM (top dose mostly 76.6 µM), usual class: activators | AID 1347120 | S. cerevisiae FUS-expressing, growth rescue, OD600, 24 h;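 further: plate controls were DMSO vehicle for no effect and reference control for full effect; nearly all actives have a fitted effect of over 55% in size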
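Steps: raffinose overnight preculture; dilution to OD 0.005 in 2% galactose minimal medium; compound addition (concentration series); 24hr at 30C, 99% humidity; absorbance read at 600 nm.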
Abeta yeast res – compounds reversing amyloid beta toxicity in yeast; yeast expressing A-beta42, growth rescue, OD600, 48 h; response scale: 0% DMSO, 100% iron-clioquinol control; Potency, µM (doses to about 46.1 µM), hits mostly activators; hit rate 0.063% among 410,000; AID 1347071; further: nearly all actives have a fitted effect of over 55% in size
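Yeast growth medium received pinned compounds, then yeast cells expressing toxic A-beta were added; plates incubated at 30 C for 48 hr. Growth read as absorbance at 600 nm, normalized to DMSO and equimolar FeCl3 plus clioquinol controls.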
The depositor's hits bear a star; i = inactive; ? = inconclusive; / = no result given; [ ] = another dose, or the depositor's remark. Hits are enriched below; roughly 2.2% of the tested compounds scored in any of these assays. The call rests on the fitted dose curve; in most records, active means well fitted curve in the direction sought with a large enough effect; inconclusive means small, poorly fitted or top-dose-only effect, or another doubt; inactive means no such curve, though single readings can be large; an effect the other way counts as inactive or inconclusive. Potency means the concentration at half of the fitted maximal effect.

SMILES	Mito fusion yeast	TDP43 rescue	aSyn rescue	FUS yeast rescue	Abeta yeast res
CC(C)C[C@@H](CN1CCC[C@@H]1CN1C(=S)NC[C@@H]1Cc1ccc(O)cc1)N1C[C@H](Cc2ccc(O)cc2)N(CCc2ccccc2)C1=S	/	-1%	-4%	35µM*	i
CCCN1C(=O)c2ccccc2NC1c1ccc(OC)c(COc2cccc(C)c2C)c1 (stereo unspecified)	/	/	4%	/	/
COc1ccc(C(O)c2nc(-c3ccccc3)cs2)cc1 (stereo unspecified)	/	35µM*	20%	i	?
CCN1C(=NCCCCO)N[C@@H](c2ccccc2)C(C(=O)OC)=C1C	-2%	/	/	/	/
Cc1c(CCNC(=O)Cc2ccccc2)sc2nc(-c3ccc(F)cc3)nn12	/	10µM*	/	i	i
COC(=O)c1sccc1NC(=O)Nc1ccccc1F	4%	30%	-18%	i	i
Clc1ccc(-c2nn3c(-c4cc(-c5ccccc5)n[nH]4)nnc3s2)cc1	/	/	5%	/	/
COC(=O)c1cccc2c1-c1ccccc1/C2=N\NC(N)=O	10%	-2%	18%	i	i
COc1cc(NC(=O)C2CCN(S(=O)(=O)c3ccc4c(c3)CCCC(=O)N4)CC2)cc(OC)c1	/	19%	0%	i	i
O=C(CSCc1cnn(-c2ccccc2)c1-n1cccc1)NCc1ccc2c(c1)OCO2	22µM*	10%	4%	i	i
COc1ccc2cc(C3=CCCC3(C)C(=O)O)ccc2c1 (stereo unspecified)	/	3.5µM*	-38%	i	i
Cc1cc(C)nc(Sc2ccc([N+](=O)[O-])cc2[N+](=O)[O-])n1	2%	-3%	-5%	/	i
Cc1ccc(-n2c(SCC(N)=O)nc3c(oc4ccccc43)c2=O)cc1C	/	8%	/	i	i
CC1CCC(C(O)(C(=O)O)C2CCCCC2)CC1C (stereo unspecified)	/	18µM*	14%	/	i
C=CCN1C/C(=C/c2ccccc2)N2C(=O)CC(c3ccccc3)N=C12 (stereo unspecified)	/	/	/	i	/
CCc1nc(SCc2cc(=O)c3cc(F)ccc3[nH]2)n[nH]1	/	11%	/	i	i
CC(C)c1ccc(NC(=O)O[C@@H]2CC[C@@]34CCCN3C(=O)CCC[C@H]4C2)cc1	/	/	/	i	/
CSc1ccccc1NC(=O)COc1ccc(Cl)cc1C	12%	16µM*	-13%	/	i
COc1ccc(OCC(=O)Nc2ccccc2N2CCN(C)CC2)cc1	-10%	12%	-5%	i	i
CCn1c(=O)n(CC)c2cc(N3CCCCC3)c(NC(=O)Nc3ccccc3Cl)cc21	/	17%	/	i	i
Cc1cccc(C(=O)O/N=C(\N)c2ccc(Br)cc2)c1	18%	6.3µM*	-36%	i	i
CC(C)(C)S(=O)N1Cc2cc(C(=O)NCc3ccc(Oc4ccccc4)cc3)nc(-c3cccc(-c4cc5ccccc5o4)c3)c2[C@@H]1CCO (stereo partly specified)	/	22µM*	-32%	32µM*	i
O=C(C[N+]1(CCO)CCOCC1)c1cccc2ccccc12	/	/	-8%	/	/
Cc1ccc(C2=NN(C(=O)CCl)C(c3cccs3)C2)o1 (stereo unspecified)	2%	20µM*	1%	i	i
Cc1ccc(C)c(Cn2c(=O)n(CCCCCC(=O)NCc3ccc4c(c3)OCO4)c(=O)c3sccc32)c1	/	10%	/	i	i
COc1ccc2c(c1)C(C)CC(C)(C)N2C(=O)NC1CCCCC1 (stereo unspecified)	-4%	-23%	1%	i	i
Cc1cccc(NC(=O)c2ccc(N3CCOCC3)c([N+](=O)[O-])c2)n1	3%	?	2%	i	i
CCc1ccccc1NC(=O)CSc1nnc(COc2ccccc2Cl)o1	/	16µM*	/	i	i
c1ccc(Cc2ccc(OCCn3cncn3)cc2)cc1	3%	?	3%	i	i
CN=C1S/C(=C\c2cccc(Cl)c2Cl)C(=O)N1C	/	13µM*	11%	i	i
